Source: PubChem BioAssay (NCATS)
Results filed as inconclusive are left out. Activity calls are given as the source filed them. Calls come from the whole dose curve; as a rule, active = well fitted curve in the direction sought with a large enough effect; inconclusive = small, poorly fitted or top-dose-only effect, or another doubt; inactive = no such curve, though single readings can be large; an effect the other way counts as inactive or inconclusive. Where a SMILES comes first, the peptide text is derived from it. Bridges are numbered along the chain shown (N, C = ends). [ ]: non-standard residue; d: D form. hArg = N=C(N)NCCCC[C@H](N)C(=O)O; Mpa = O=C(O)CCS

Assays:
[1] = qHTS assay for measurement of the activity of small molecule inhibitors on Zika virus induced Caspase-3 activity in human iPSC derived neural progenitor cells (hNPCs) (AID 1224857); note: % of control where 0% means no effect; nearly all actives have a fitted effect of over 65% in size
Method in brief: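 Cells were plated at 350 per well and grown 16 to 20 hours. Compound pretreatment lasted one hour, after which ZIKV (2 FFU/cell) was added for 6 hours. Percent inhibition was normalized between uninfected and infected controls.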

[2] = qHTS assay for measurement of the activity of small molecule inhibitors on Zika virus induced Caspase-3 activity in human astrocytoma cells (AID 1224859);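 note: plate controls were ZIKV-infected untreated cells for no effect and uninfected cells for full effect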
Method in brief: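 Percent inhibition of virus-induced caspase-3/7 signal is calculated against uninfected and ZIKV-infected control cells. Cells are SNB-19, infected at 2 FFU/cell for 6 h after 1 h compound exposure.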

[3] = qHTS assay to identify small molecule inhibitors of chordoma cells - UCH-1 (AID 1259355); note: % is set by controls: 0 for no effect and ±100 for the full control effect; nearly all actives have a fitted effect of over 55% in size
Method in brief: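 Seed 800 cells per well; incubate overnight at 37 C, 5% CO2. Add test compounds (15 concentrations), then the auranofin–topoisomerase-agent combination. Incubate 48hr, add CellTiter-Glo, wait 30min, read luminescence.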

[4] = qHTS assay to identify small molecule inhibitors of chordoma cells - UCH-2 (AID 1259356); note: series mostly up to about 46 µM; % is set by controls: 0 for no effect and ±100 for the full control effect

Measured: activity change, negative = inhibition

CC[C@]12CCCN3CCc4c(n(c5ccccc45)[C@@](O)(C(=O)OC)C1)[C@@H]32
inactive: all assays above

CCCCOC(=O)c1ccc(N)cc1
inactive: [1] | [2] | [3]

CCOc1ccccc1O[C@H](c1ccccc1)[C@H]1CNCCO1
inactive: [1] | [2] | [3]

NC(N)=NCCN1CCCCCCC1
inactive: [1] 6.93% [at 0.568 µM] | [2] -3.82% [at 0.568 µM] | [3] | [4]

O=C(CCBr)N1CCN(C(=O)CCBr)CC1
inactive: all assays above

O=C1CC[C@@H](C(=O)O)N1
inactive: all assays above

CCCCCCCCCCCCCCCCN
inactive: all assays above

CC(O)CCCCn1c(=O)c2c(ncn2C)n(C)c1=O (stereo not drawn)
inactive: all assays above

CN(C/C=C/C#CC(C)(C)C)Cc1cccc2ccccc12
inactive: all assays above

COc1ccc(Cc2cnc(N)nc2N)cc1OC
inactive: all assays above

NC(=O)NS(=O)(=O)c1ccc(N)cc1
inactive: all assays above

Cc1onc(-c2ccccc2)c1-c1ccc(S(N)(=O)=O)cc1
inactive: all assays above

NC(=O)[C@@H]1CSSCCC(=O)N[C@@H](CCCCN=C(N)N)C(=O)NCC(=O)N[C@@H](CC(=O)O)C(=O)N[C@@H](Cc2c[nH]c3ccccc23)C(=O)N2CCC[C@H]2C(=O)N1 ([Mpa][hArg]GDWPC-NH2; disulfide 1-7)
inactive: [1] | [2] | [3]

Cc1ccc(S(=O)(=O)NC(=O)NC2CCCCC2)cc1
inactive: [1] | [2] | [3]

Cc1ccc(S(=O)(=O)NC(=O)NC2CCCCCCC2)cc1
inactive: all assays above

Cc1cc(C)c(NC(=O)CN(CC(=O)O)CC(=O)O)c(C)c1Br
inactive: all assays above

COc1ccc(C(=O)N2CCN(CC(=O)N3CCOCC3)CC2)cc1
inactive: all assays above

CCN(CC)S(=O)(=O)c1ccc(C(=O)O)cc1
inactive: all assays above

CC1CC(OC(=O)c2ccccc2O)CC(C)(C)C1 (stereo not drawn)
inactive: all assays above

CC1CCc2cc(F)cc3c(=O)c(C(=O)O)cn1c23 (stereo not drawn)
inactive: all assays above

O=C(O)COC(=O)Cc1ccccc1Nc1c(Cl)cccc1Cl
inactive: all assays above

CCCCCC(N)=O
inactive: all assays above

O=C1c2cccc(O)c2C(=O)c2c(O)cccc21
inactive: [1] | [2] | [3]

CN1C[C@@H]2C[C@H]1CN2c1cc2c(cc1F)c(=O)c(C(=O)O)cn2C1CC1
inactive: all assays above

COc1ccccc1OC(=O)Oc1ccccc1OC
inactive: all assays above

O=C(O)c1cc(=O)c2ccccc2o1
inactive: all assays above

O=c1[nH]c(=O)c2ccccc2o1
inactive: all assays above

CCCCCOC(=O)Nc1nc(=O)n([C@@H]2O[C@H](C)[C@@H](O)[C@H]2O)cc1F
inactive: all assays above

CCN1CC(CCN2CCOCC2)C(c2ccccc2)(c2ccccc2)C1=O (stereo not drawn)
inactive: all assays above

COC(=O)c1ccccc1C(=O)c1ccc(OCCN2CCCCC2)cc1
inactive: all assays above

Cc1cccc(C)c1NC(=O)CC12CCCN1CCC2
inactive: all assays above

O=C(Cn1ccnc1[N+](=O)[O-])NCc1ccccc1
inactive: all assays above

O=C1c2ccccc2C(=O)C1c1ccc(Br)cc1
inactive: [1] | [2] | [3]

CCOC(=O)[C@H](CCc1ccccc1)N[C@@H](C)C(=O)N1CCC[C@H]1C(=O)O
inactive: all assays above

O=C(O)C(S)C(S)C(=O)O (stereo not drawn)
inactive: all assays above

OCCN1C[C@H](O)[C@@H](O)[C@H](O)[C@H]1CO
inactive: all assays above
